The values that follow come from PubChem BioAssay (NCATS).

Inconclusive results are not listed. Active and inactive are the calls of the source. Calls come from the whole dose curve; as a rule, active = well fitted inhibition curve with a large enough effect; inconclusive = small, poorly fitted or top-dose-only effect; inactive = flat fitted curve, though single readings scatter.

The assay relates to CRL-7250. Description: qHTS assay to identify novel small-molecules to repurpose for Merkel cell carcinoma treatment (AID 1296009). Note: nearly all actives have a fitted effect of over 60% in size. Particulars: MCC and control cell lines, CellTiter-Glo viability, 72 h; series mostly up to 92 µM; activity change, negative = cytotoxicity: at the top concentration. In outline:
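Cell viability, measured as CellTiter-Glo luminescence, was normalized between DMSO and no-cell wells. The cells had been exposed to 8- or 11-point compound dilutions for 72 hr at 37 degree celsius.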
On to `Clc1ncoc1-c1c[nH]c2ccccc12`, for which the compound was called inactive.
Next, `C=C1C(=O)OC[C@H]2C(C(=O)O)=CC3CC(C)(C)C[C@@]132` (stereo not given in full): “inactive”.
Next, `CC1CCC2(CO)C(C(=O)O)=CCCC2C1(C)CCc1ccoc1` (stereo not given): “inactive”; `NC(=O)[C@H](O[C@@H]1O[C@H](CO)[C@@H](O)[C@H](O)[C@H]1O)c1ccccc1`: “inactive”.
The same measure for `CC(C)S(=O)(=O)NC[C@H](C)c1ccc(NC(=O)c2cc(F)cc(F)c2)cc1`: “inactive”; for `Cc1occc(=O)c1O[C@@H]1O[C@H](COC(=O)CC(C)(O)CC(=O)O)[C@@H](O)[C@H](O)[C@H]1O` (stereo not given in full): “inactive [at 17.4 µM]”; for `CC(=O)OC[C@@]12[C@H](O)C[C@@H](C)[C@]3(C[C@@H](c4ccoc4)OC3=O)[C@H]1C[C@H](O)C[C@]21CO1`: “inactive [at 17.4 µM]”.
For the compound `CC1(O)CCC2C(C(=O)O)=COC(OC3OC(CO)C(O)C(O)C3OC(=O)/C=C/c3ccc(O)cc3)C21` (stereo not given), the “outcome” value is “inactive [at 17.4 µM]”.
Next, `O=C(Nc1ccccc1C(=O)NC1CCCCNC1=O)c1cc2ccccc2s1` (stereo not given): “inactive”.
The same measure for `Fc1ccc(-c2nc(C3CCNCC3)sc2-c2ccnc(NC3CC3)n2)cc1`: “inactive”.
The same measure for `C[C@@H]1O[C@@H](O[C@@H]2[C@@H](O)[C@H](O[C@H]3[C@H](O[C@H]4CC[C@@]5(C)C(CC[C@]6(C)C5CC=C5[C@@H]7CC(C)(C)CC[C@]7(C(=O)O[C@@H]7O[C@H](CO)[C@@H](O)[C@H](O)[C@H]7O[C@@H]7O[C@@H](C)[C@H](O[C@@H]8O[C@@H](C)[C@H](O)[C@@H](O)[C@H]8O)[C@@H](O)[C@H]7O)CC[C@]56C)[C@@]4(C)CO)O[C@H](C(=O)O)[C@@H](O)[C@@H]3O)O[C@H](CO)[C@H]2O)[C@H](O)[C@H](O)[C@H]1O` (stereo not given in full): “inactive [at 9.27 µM]”; for `COc1c2c(c(C)c3c1C(=O)OC3)OC1(C)CC(O)C34OC(OC)(CC(OC(C)=O)C3(C)C1C2)OC4(C)C` (stereo not given): “inactive [at 17.4 µM]”; for `CC1(C)CC[C@]2(C(=O)O)CC[C@]3(C)C(=CCC4[C@@]5(C)C[C@@H](O)[C@H](O)C(C)(C)C5CC[C@]43C)C2C1` (stereo not given in full): “inactive [at 17.4 µM]”.
`Clc1cccc(COc2cncc(N3CCNCC3)n2)c1`: the result was inactive.
The same measure for `CC1=C2C[C@@]3(C)[C@@H](CCC[C@@H]3C)C[C@@]2(O)OC1=O`: “inactive”; for `CC1(C)CC[C@]2(C(=O)O[C@@H]3O[C@H](CO[C@@H]4O[C@H](CO)[C@@H](O)[C@H](O)[C@H]4O[C@@H]4O[C@H](CO)[C@@H](O)[C@H](O)[C@H]4O)[C@@H](O)[C@H](O[C@@H]4O[C@H](CO)[C@@H](O)[C@H](O)[C@H]4O)[C@H]3O)CC[C@]3(C)C(=CCC4[C@@]5(C)CC[C@@H](O)[C@@](C)(C(=O)O[C@@H]6O[C@H](CO)[C@@H](O)[C@H](O)[C@H]6O)C5CC[C@]43C)[C@@H]2C1` (stereo not given in full): “inactive [at 9.27 µM]”; for `C=C1CC23CC(=O)C4C(CO)(CO)CCCC4(C)C2CCC1C3` (stereo not given): “inactive”.
The same measure for `C=C1CCC2C(C)(C)C(O)CCC2(C)C1CCC(C)CCOC(C)=O` (stereo not given): “inactive”; for `COC(=O)C1=C2Nc3ccccc3C23CCN2CCCC(C(C)O)(C1)C23` (stereo not given): “inactive”; for `C=C1CCC2C(C)(C)CC(=O)CC2(C)C1CCC(C)CCOC(C)=O` (stereo not given): “inactive”.
Next, `CC1CCC2(NC1)OC1C(=O)C3C4CCC5CC(O[C@@H]6O[C@H](CO)[C@@H](O)[C@H](O)[C@H]6O[C@@H]6O[C@@H](C)[C@H](O)[C@@H](O)[C@H]6O)CCC5(C)C4CCC3(C)C1C2C` (stereo not given in full): “inactive [at 17.4 µM]”.
As to `COc1cc(/C=C/C(=O)O[C@H]2[C@H](OC(=O)/C=C/c3cc(OC)c(O)c(OC)c3)O[C@H](CO[C@@H]3O[C@H](CO)[C@@H](O)[C@H](O)[C@H]3O)[C@@H](O)[C@@H]2O)ccc1O`, the “outcome” value was “inactive [at 17.4 µM]”.
Next, `C[C@@H]1O[C@@H](OC[C@H]2O[C@@H](OCc3ccccc3)[C@H](O)[C@@H](O)[C@@H]2O)[C@H](O)[C@H](O)[C@H]1O`: “inactive [at 17.4 µM]”.
Next, `CC(C)C1=CC2=CCC3[C@](C)(CCC[C@@]3(C)C(=O)O)C2CC1=O` (stereo not given in full): “inactive”.
Next, `C=C(C(=O)O)[C@@H]1CC[C@@]2(C)CC[C@H](O)[C@@]2(C(C)=O)C1`: “inactive”.
As for `CC(C)(Oc1ccc(-c2nc3cc(Cl)ccc3s2)cc1)C(=O)O`, the compound was classed as inactive.
The same measure for `O=C(/C=C/c1ccc(O)cc1)OC[C@H]1O[C@H](O[C@@]2(CO)O[C@@H](CO)[C@H](O)[C@H]2O)[C@H](O)[C@@H](O)[C@@H]1O`: “inactive [at 17.4 µM]”.
Next, `CC1(C)C2CC=C(COC3OC(COC4OCC(O)(CO)C4O)C(O)C(O)C3O)C1C2` (stereo not given): “inactive [at 17.4 µM]”; `Cc1cc(Nc2nc(NC(C)c3ncc(F)cn3)ncc2Cl)n[nH]1` (stereo not given): “inactive”; `C=C1CC[C@@]2(OC1)O[C@H]1CC3C4CC=C5C[C@@H](O[C@@H]6O[C@@H](C)[C@H](O)[C@@H](O)[C@H]6O)C[C@@H](O[C@@H]6O[C@H](C)[C@H](O)[C@H](O)[C@H]6O[C@@H]6O[C@@H](C)[C@H](O)[C@@H](O)[C@H]6O)[C@]5(C)C4CC[C@]3(C)[C@H]1[C@@H]2C` (stereo not given in full): “inactive [at 9.27 µM]”.
The same measure for `C=C1CC[C@@H]2[C@](C)(CO[C@@H]3O[C@H](CO)[C@@H](O)[C@H](O)[C@H]3O)CCC[C@@]2(C)[C@@H]1CCC1=CCOC1=O`: “inactive [at 17.4 µM]”; for `COc1ccc(/C=C/C(=O)O[C@H]2[C@@H]3C=CO[C@@H](O[C@@H]4O[C@H](CO)[C@@H](O)[C@H](O)[C@H]4O)[C@@H]3[C@@]3(CO)O[C@@H]23)cc1O`: “inactive [at 17.4 µM]”.
`O=C(Nc1ccc(-c2ccc(Cl)c(Cl)c2)cc1)C1=C(O)c2ccccc2S(=O)(=O)N1`: the compound was called inactive.
Take `COc1cc(OC)cc(C(=O)Nc2ccc(Cl)c(-c3nc4ccc(N(C)C)cc4[nH]3)c2)c1`: the call was inactive.
Next, `CC(=O)OC[C@]12[C@H](OC(C)=O)[C@H](OC(=O)c3ccccc3)[C@@H]3[C@@H](OC(C)=O)[C@]1(OC3(C)C)[C@H](C)C[C@H](OC(=O)c1ccccc1)[C@@H]2OC(=O)c1ccccc1`: “inactive [at 17.4 µM]”; `COC(=O)C[C@H]1C(C)(C)[C@H](OC(=O)C(C)C)[C@@]2(O)C(=O)[C@]1(C)C1CC[C@]3(C)C(CC(=O)O[C@H]3c3ccoc3)[C@]13O[C@@H]32` (stereo not given in full): “inactive [at 17.4 µM]”.
Next, `CC1=C(C)C(=O)OC(C(C)C2C(O)CC3C4C5OC5C5(O)CC(OC6OC(CO)C(O)C(O)C6O)CC(O)C5(C)C4CCC32C)C1` (stereo not given): “inactive [at 17.4 µM]”; `C[C@@H]1O[C@@H](OC2C(CO)OC(OCC3OC(OC(=O)[C@]45CCC(C)(C)CC4C4=CCC6[C@@]7(C)CC[C@@H](O)[C@](C)(C(=O)O)C7CC[C@@]6(C)[C@]4(C)CC5)C(O)C(O)C3O)C(O)C2O)[C@H](O)[C@H](O)[C@H]1O` (stereo not given in full): “inactive [at 9.27 µM]”; `C[C@@H]1CC[C@]2(C)C(C[C@@H](O)[C@H](O)[C@]23CO3)[C@@]1(C)CCc1ccoc1` (stereo not given in full): “inactive”.
Next, `CC(=O)N[C@@H](CCCCN)C(=O)N(C)[C@@H](CC(C)C)C(=O)N[C@H](C(=O)N(C)[C@@H](Cc1ccccc1)C(=O)N[C@H](Cc1ccccc1)C(N)=O)C(C)C`: “inactive [at 4.96 µM]”.
